The source of these data is PubChem BioAssay (Tox21).

Several values for one entry are separate records, joined by “and”; a condition that tells them apart may be missing. Equal entries are not always repeated. Records with an inconclusive call do not appear. Where a structure was tested more than once in an assay, its records may differ in their call. Activity calls are given as the source filed them. Unless noted, calls follow the shape of the dose curve; as a rule, active = well fitted curve in the direction sought with a large enough effect in the repeat runs; inconclusive = weak or mixed curves; inactive = no such curve, though single readings can be large; an effect the other way counts as inactive or inconclusive.

The target of test [1] is Progesterone receptor (Homo sapiens) (UniProt P06401). As to the kind of experiment: qHTS assay to identify small molecule agonists of the progesterone receptor (PR) signaling pathway (AID 1346784; calls by dose curve; also: nearly all actives have a fitted effect of over 30% in size). The method in brief: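 PR-UAS-bla HEK 293T cells (beta-lactamase reporter under UAS) in 2% charcoal-stripped FBS, dosed with 23 nL compound after 6 hr, incubated 16hr at 37C. LiveBLAzer B/G FRET substrate added, fluorescence read after 2 hours.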
Progesterone receptor (Homo sapiens), sequence (P06401 whole entry, looked up): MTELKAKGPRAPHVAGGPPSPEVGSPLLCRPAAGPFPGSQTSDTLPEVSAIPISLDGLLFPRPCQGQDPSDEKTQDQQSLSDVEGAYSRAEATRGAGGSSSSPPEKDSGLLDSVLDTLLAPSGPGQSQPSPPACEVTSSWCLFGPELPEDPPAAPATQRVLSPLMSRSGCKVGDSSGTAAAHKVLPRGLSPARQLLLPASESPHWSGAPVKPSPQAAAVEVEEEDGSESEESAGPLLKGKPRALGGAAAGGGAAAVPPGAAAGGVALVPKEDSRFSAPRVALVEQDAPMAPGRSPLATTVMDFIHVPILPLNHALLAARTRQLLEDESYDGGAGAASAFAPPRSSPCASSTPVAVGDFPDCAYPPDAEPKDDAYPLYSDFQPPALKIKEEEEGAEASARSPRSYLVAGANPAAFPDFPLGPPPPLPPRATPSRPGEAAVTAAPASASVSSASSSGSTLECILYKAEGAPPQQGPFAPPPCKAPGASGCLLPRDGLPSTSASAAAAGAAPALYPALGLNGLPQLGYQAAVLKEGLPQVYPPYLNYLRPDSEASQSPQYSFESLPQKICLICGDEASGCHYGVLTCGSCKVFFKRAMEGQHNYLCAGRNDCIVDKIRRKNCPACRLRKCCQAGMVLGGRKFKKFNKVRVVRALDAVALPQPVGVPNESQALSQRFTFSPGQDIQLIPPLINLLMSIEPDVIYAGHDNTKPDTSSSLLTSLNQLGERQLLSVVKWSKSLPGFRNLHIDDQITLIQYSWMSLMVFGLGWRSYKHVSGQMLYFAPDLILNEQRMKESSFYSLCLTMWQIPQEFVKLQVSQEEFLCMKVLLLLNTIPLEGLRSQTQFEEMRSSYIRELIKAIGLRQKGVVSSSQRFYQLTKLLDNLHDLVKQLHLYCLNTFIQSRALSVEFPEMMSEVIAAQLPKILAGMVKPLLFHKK
In general terms: qHTS replaces the single test concentration by a dilution series.

Test [2] shares this target. As to the kind of experiment: qHTS assay to identify small molecule antagonists of the progesterone receptor (PR) signaling pathway (AID 1346795; active = well fitted inhibition curve with a large enough effect in the signal ratio in the repeat runs, not every such curve was filed as active; the % refers to the signal ratio; also: potency is read from the fitted curve at half-maximal effect). In short, it runs like this: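 PR-UAS-bla HEK293T cells with beta-lactamase reporter under UAS control, in 2% charcoal-stripped FBS, treated with compounds plus 1 nM promegestone (R5020, final) for 16 hr at 37C. Read-out: FRET beta-lactamase substrate fluorescence after 2 hr at room temperature.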

Test [3] in a line: qHTS assay to identify small molecule antagonists of the progesterone receptor (PR) signaling pathway - cell viability counter screen (AID 1346798). Also: series mostly up to about 92 µM; nearly all actives have a fitted effect of over 50% in size. The method in brief: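 PR-UAS-bla HEK293T cells, 3,000/well in 2% charcoal-stripped FBS medium, dosed with compounds plus R5020 agonist and incubated 16 h at 37C. Viability then measured in the same wells by CellTiter-Glo luminescence after 30 min at RT.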

Test [4] is described as follows: qHTS assay to identify small molecule agonists of the progesterone receptor (PR) signaling pathway - cell viability counter screen (AID 1346799; calls by dose curve; also: nearly all actives have a fitted effect of over 45% in size). In short, it runs like this: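 Counter screen in the PR-UAS-bla HEK293T wells (2% charcoal-stripped FBS, 16 h compound exposure at 37 C) after the bla read. CellTiter-Glo added, 30 min at room temperature, luminescence read as cell viability.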

Test [5] in a line: qHTS assay to identify small molecule antagonists of the TGF-beta/Smad signaling pathway - cell viability counter screen (AID 1346824). Also: nearly all actives have a fitted effect of over 50% in size. The method in brief: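 Cytotoxicity counter-screen run in the same wells as the beta-lactamase Smad reporter read: CellTiter-Glo luminescence after 30 min at room temperature. HEK 293T SBE-bla cells had 5 hr compound exposure at 37 C with TGF-beta1 (0.25 ng/mL stock).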

Test [6] in a line: qHTS assay to identify small molecule agonists of the TGF-beta/Smad signaling pathway - cell viability counter screen (AID 1346829). Also: top concentration of the series differs between compounds; nearly all actives have a fitted effect of over 45% in size. The method in brief: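 Same-well cytotoxicity: CellTiter-Glo added after the 2 hr room-temperature beta-lactamase substrate step, luminescence measured 30 min later; cells had 5 hr of compound at 37 C.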
A short description of test [7]: qHTS assay to identify small molecule agonists of the TGF-beta/Smad signaling pathway (AID 1346859; active = well fitted activation curve with a large enough effect in the signal ratio in the repeat runs, not every such curve was filed as active; the % refers to the signal ratio; also: series mostly up to about 77 µM). In short, it runs like this: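 SBE-bla HEK293T cells plated overnight, then compound exposure for 5 h at 37 C. Beta-lactamase reporter read with LiveBLAzer B/G FRET substrate after 2 h at room temperature, fluorescence at 405 nm excitation, 460/530 nm emission.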
Test [8] deals with Thyrotropin-releasing hormone receptor (Homo sapiens) (UniProt P34981). Nature of the test: qHTS assay to identify small molecule antagonists of the thyrotropin-releasing hormone receptor (TRHR) signaling pathway (AID 1346877; active = well fitted inhibition curve with a large enough effect in the repeat runs, not every such curve was filed as active; also: series mostly up to about 51 µM). The method in brief: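 Intracellular calcium fluorescence, read kinetically every second over 3 min, reports TRH-evoked signalling in HEK293 cells carrying TRHR. Test compounds were added 5 min ahead of a 1 nM TRH challenge.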
Thyrotropin-releasing hormone receptor (Homo sapiens), sequence (P34981 whole entry, looked up): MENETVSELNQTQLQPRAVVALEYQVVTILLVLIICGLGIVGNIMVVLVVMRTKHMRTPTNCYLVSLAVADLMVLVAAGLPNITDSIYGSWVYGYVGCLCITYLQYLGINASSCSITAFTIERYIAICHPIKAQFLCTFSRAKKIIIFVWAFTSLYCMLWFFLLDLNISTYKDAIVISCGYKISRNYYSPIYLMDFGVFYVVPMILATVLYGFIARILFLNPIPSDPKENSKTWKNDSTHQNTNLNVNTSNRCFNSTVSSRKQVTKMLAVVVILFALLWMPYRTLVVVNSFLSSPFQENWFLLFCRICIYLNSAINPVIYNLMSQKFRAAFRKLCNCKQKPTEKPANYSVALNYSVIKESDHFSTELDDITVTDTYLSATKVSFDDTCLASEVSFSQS

Test [9] has the same target. As to the kind of experiment: qHTS assay to identify small molecule agonists of the thyrotropin-releasing hormone receptor (TRHR) signaling pathway (AID 1346891; calls by dose curve; also: series mostly up to about 58 µM). In short, it runs like this:
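HEK293 cells expressing TRHR plated 18 h at 37 C/5% CO2, calcium dye-loaded 2 h at 37 C, then compound added (agonist mode); kinetic calcium fluorescence read 3 min at 1 s intervals; 15 concentrations in triplicate.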

A short description of test [10]: Human pregnane X receptor (PXR) small molecule agonists, qHTS cell viability counter screen (AID 1346977). Also: nearly all actives have a fitted effect of over 50% in size. In short, it runs like this:
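PXR-Luc HepG2 cells (2,000/well, 5% charcoal-stripped FBS) preincubated 5 hr, then exposed to compounds 24 hr at 37 C. Viability read in the same wells by CellTiter-Fluor fluorescence, reagent added at 23 hr, 1 hr incubation.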

A short description of test [11]: Caspase-3/7 induction in CHO-K1 cells by small molecules, qHTS cell viability counter screen (AID 1346979). Also: nearly all actives have a fitted effect of over 35% in size. Also: potency is read from the fitted curve at half-maximal effect. In short, it runs like this: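 Wild-type CHO-K1 cells (1,500/well) treated with compound after 5 h plating; after 16 h at 37C, viability read as CellTiter-Fluor fluorescence following 1 h reagent incubation, in the same wells as the caspase read.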
The nature of test [12]: Caspase-3/7 induction in CHO-K1 cells by small molecules, qHTS assay (AID 1346980). Also: nearly all actives have a fitted effect of over 15% in size. The method in brief:
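Luminescent Caspase-Glo 3/7 read (30min, room temperature) quantified apoptosis induction. Cells were wild-type CHO-K1, treated with compound for 17hr at 37 C and 5% CO2.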

Test [13] can be described thus: Caspase-3/7 induction in HepG2 cells by small molecules, qHTS cell viability counter screen (AID 1346981). Also: series mostly up to about 92 µM; nearly all actives have a fitted effect of over 30% in size. In short, it runs like this:
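HepG2, WT, 2,000 cells/well; 5 hr pre-incubation 37 C/5% CO2; compound pin-transferred from DMSO; 16 hr exposure; CellTiter-Fluor, 1 hr; fluorescence read.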

For test [14], the target named is Nuclear receptor subfamily 1 group I member 2 (Homo sapiens) (UniProt O75469). As to the kind of experiment: Human pregnane X receptor (PXR) small molecule agonists, qHTS assay (AID 1346982). Also: nearly all actives have a fitted effect of over 35% in size. Also: potency is read from the fitted curve at half-maximal effect. In short, it runs like this:
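Luciferase signal from ONE-Glo (30 min, room temperature) measured activation of hPXR-driven CYP3A4 reporter expression in PXR-Luc HepG2 cells treated with compounds for 24 hr at 37 C.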

Test [15] concerns the target Cytochrome P450 2D6 (Homo sapiens) (UniProt P10635). As to the kind of experiment: Cytochrome P450 Family 2 Subfamily D Member 6 (CYP2D6) small molecule antagonists: luciferase reporter qHTS assay (AID 1671196). Also: nearly all actives have a fitted effect of over 50% in size. Also: potency is read from the fitted curve at half-maximal effect. In short, it runs like this:
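Read-out is luminescence from luciferin formed by CYP2D6 turnover of a proluciferin substrate, recorded as relative luminescence units. Reactions ran 1 h at room temperature after NADPH regeneration solution was added.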
(In general: Reporter assays use an easily measured gene product as a stand-in for the process of interest.)

The target in test [16] is Cytochrome P450 2C19 (Homo sapiens) (UniProt P33261). As to the kind of experiment: Cytochrome P450 Family 2 Subfamily C Member 19 (CYP2C19) small molecule antagonists: luciferase reporter qHTS assay (AID 1671197). Also: nearly all actives have a fitted effect of over 65% in size. Also: potency is read from the fitted curve at half-maximal effect. The method in brief:
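Quantitative high-throughput screen of the Tox21 library using CYP2C19 with proluciferin substrate. Reaction: NADPH regeneration, 37C, 1 h, after 10 min compound preincubation at room temperature. Readout: luminescence.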

A short description of test [17]: Caspase-3/7 induction in HepG2 cells by small molecules, qHTS assay (AID 1346978). Also: nearly all actives have a fitted effect of over 15% in size. The method in brief: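 Caspase-3/7 induction was measured by Caspase-Glo 3/7 luminescence (30 min, room temperature) after a 17 hr compound exposure of wild-type HepG2 cells seeded at 2,000 per well and pre-incubated 5 hr.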
Test [18] has as its target Nuclear receptor subfamily 1 group I member 2 (Rattus norvegicus) (UniProt Q9R1A7). Nature of the test: Rat pregnane X receptor (rPXR) activation by small molecules, qHTS assay (AID 1346983). Also: nearly all actives have a fitted effect of over 20% in size. As to conditions: rPXR luciferase reporter cells, One-Glo luminescence, 24 h; max activation: stronger effect = higher value. The method in brief:
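Luminescent readout (One-Glo luciferase, 30 min room temperature) followed 24 hr compound treatment at 37 C of rPXR cells plated 2,000 per well and preincubated 5hr; qHTS format with compounds delivered in DMSO.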

In test [19] the target is Nuclear receptor subfamily 1 group I member 2 (Homo sapiens) (UniProt O75469). As to the kind of experiment: CYP3A4 induction through human pregnane X receptor (PXR) by small molecules, qHTS assay (AID 1346984). Also: nearly all actives have a fitted effect of over 40% in size. The method in brief:
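Luminescence readout: luciferase signal after One-Glo (30 min, room temperature), following 3 h at 37C with 3uM final Luciferin-IPA P450 substrate. Cells were DPX-2 (HepG2, PXR/CYP3A4-luc co-transfected) dosed for 24 h.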

For test [20] the target is unchanged. Nature of the test: Human pregnane X receptor (PXR) activation by small molecules, qHTS assay (AID 1346985). Also: nearly all actives have a fitted effect of over 40% in size. The method in brief: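 DPX-2 cells (HepG2 co-transfected with a PXR response element and a CYP3A4-promoter luciferase construct) were seeded at 2,000 per well, rested 5 hr at 37C, then exposed to DMSO-dissolved compounds for 24 hr. Activation was read as luciferase luminescence.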
% is scaled to controls: 0 for no effect and ±100 for the full control effect.

Cytochrome P450 2D6 (Homo sapiens), sequence (P10635 whole entry, looked up): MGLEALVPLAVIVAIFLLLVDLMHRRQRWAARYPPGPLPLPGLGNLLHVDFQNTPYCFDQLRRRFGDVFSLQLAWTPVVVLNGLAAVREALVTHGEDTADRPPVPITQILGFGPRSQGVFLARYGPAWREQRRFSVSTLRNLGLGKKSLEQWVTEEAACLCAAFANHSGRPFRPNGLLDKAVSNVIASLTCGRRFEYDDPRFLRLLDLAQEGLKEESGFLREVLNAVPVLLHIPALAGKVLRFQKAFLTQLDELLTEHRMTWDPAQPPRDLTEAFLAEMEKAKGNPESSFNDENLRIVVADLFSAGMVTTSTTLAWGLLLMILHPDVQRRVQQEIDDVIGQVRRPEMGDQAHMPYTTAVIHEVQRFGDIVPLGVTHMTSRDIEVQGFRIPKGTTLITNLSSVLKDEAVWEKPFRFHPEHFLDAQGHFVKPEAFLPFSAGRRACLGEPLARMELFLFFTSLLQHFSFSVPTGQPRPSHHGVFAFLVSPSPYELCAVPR
Cytochrome P450 2C19 (Homo sapiens), sequence (P33261 whole entry, looked up): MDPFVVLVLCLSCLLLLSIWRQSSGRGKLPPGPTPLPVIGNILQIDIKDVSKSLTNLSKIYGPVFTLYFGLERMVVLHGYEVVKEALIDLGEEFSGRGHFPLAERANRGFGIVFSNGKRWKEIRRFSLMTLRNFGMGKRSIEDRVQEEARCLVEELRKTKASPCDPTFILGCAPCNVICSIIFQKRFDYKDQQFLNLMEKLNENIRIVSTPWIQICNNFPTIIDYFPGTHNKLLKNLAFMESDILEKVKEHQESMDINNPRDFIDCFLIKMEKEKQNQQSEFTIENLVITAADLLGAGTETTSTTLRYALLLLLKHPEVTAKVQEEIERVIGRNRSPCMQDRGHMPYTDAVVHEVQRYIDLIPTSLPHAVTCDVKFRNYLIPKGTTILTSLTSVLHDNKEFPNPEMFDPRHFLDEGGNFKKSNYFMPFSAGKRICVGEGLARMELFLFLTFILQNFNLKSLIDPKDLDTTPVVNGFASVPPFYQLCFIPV
Nuclear receptor subfamily 1 group I member 2 (Homo sapiens), sequence (O75469 whole entry, looked up): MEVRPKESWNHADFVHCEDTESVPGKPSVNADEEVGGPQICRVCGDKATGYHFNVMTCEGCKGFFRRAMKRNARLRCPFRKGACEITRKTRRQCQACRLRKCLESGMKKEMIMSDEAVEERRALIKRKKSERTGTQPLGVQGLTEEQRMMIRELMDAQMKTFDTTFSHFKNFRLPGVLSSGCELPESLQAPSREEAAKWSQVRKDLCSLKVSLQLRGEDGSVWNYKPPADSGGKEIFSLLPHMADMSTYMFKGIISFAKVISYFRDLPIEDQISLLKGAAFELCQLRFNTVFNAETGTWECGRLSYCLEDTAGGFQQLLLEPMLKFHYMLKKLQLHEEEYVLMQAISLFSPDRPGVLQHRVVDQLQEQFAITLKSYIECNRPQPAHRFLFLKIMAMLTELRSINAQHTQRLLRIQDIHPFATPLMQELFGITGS
Nuclear receptor subfamily 1 group I member 2 (Rattus norvegicus), sequence (Q9R1A7 whole entry, looked up): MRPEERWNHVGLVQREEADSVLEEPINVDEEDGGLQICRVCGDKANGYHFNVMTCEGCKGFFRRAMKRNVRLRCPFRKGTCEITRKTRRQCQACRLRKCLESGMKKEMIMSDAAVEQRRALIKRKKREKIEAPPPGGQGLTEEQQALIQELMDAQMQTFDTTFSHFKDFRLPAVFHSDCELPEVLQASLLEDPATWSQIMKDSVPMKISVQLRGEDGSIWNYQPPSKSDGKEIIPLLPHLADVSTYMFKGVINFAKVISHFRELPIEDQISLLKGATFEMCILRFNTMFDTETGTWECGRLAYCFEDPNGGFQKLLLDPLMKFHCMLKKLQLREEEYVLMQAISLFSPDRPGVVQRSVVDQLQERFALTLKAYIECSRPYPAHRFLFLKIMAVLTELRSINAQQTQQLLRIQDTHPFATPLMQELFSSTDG

With `NC1CCCCC1`, the Potency result in [1], in test [2], in test [3], in [4], in test [5] and in test [6] was “inactive” throughout. Moreover, the Potency entry in test [8], in [9], in [10], in test [11], in [12] and in test [13] was “inactive” throughout. Also, the Potency result in [14] and in test [15] was “inactive” in each case. For the same compound, in test [7], the outcome was inactive. In addition, the Potency in [16] is 35.8 µM (active) and inactive.
Regarding `CCOC(N)=O`, the Potency entry in test [1], in test [2], in test [3], in test [4], in test [5] and in test [6] was “inactive” throughout. The Potency result in test [8], in test [9], in [10], in test [17], in [11] and in test [12] was “inactive” throughout. Besides, the Potency result in test [13], in [14], in test [19] and in test [15] was “inactive” in each case. Further, the result in [7] and in [20] was inactive. Further, in test [18], the max activation is -2.09% (inactive). In addition, the Potency in test [16] was 60 µM (active) and inactive.
As to `CCCCC(CC)C(=O)O` (stereo unspecified), the Potency result in test [1], in [2], in test [3], in test [4], in test [5] and in [6] was “inactive” in each case. The Potency entry in [10], in test [17], in test [11], in [13], in [14] and in test [15] was “inactive” each time. Besides, the Potency entry in test [16] is “inactive”. Also, the result in [7] was inactive.
On to `CN1CCC[C@H]1c1cccnc1`, for which the Potency entry in test [1], in test [2], in [3], in [4], in test [5] and in test [6] was “inactive” throughout. Moreover, the Potency result in test [8], in test [9], in test [10], in test [11], in [13] and in [14] was “inactive” throughout. In addition, in [16], the Potency entry is “inactive”. Further, in [7], the result was inactive. Further, in [15], the Potency is 35.3 µM (active) and inactive.
As for `CCCCOC(=O)c1ccc(O)cc1`, the Potency entry in [1], in test [3], in test [4], in test [5], in [6] and in test [8] was “inactive” in each case. The Potency result in test [9], in [10], in [17], in [13] and in test [15] was “inactive” in each case. For the same compound, the Potency is 27.6 µM (active) and 27.3 µM (active) and 26.6 µM (active) in [2]; 31 µM (active) and inactive in test [11]; 69.4 µM (active) and inactive in [14]; 28.6 µM (active) and 35.6 µM (active) and 15.5 µM (active) in [16]. Moreover, in test [7], the compound was called inactive.
Turning to `NS(=O)(=O)O`, the Potency entry in [1], in test [2], in [3], in test [4], in test [5] and in [6] was “inactive” each time. The Potency entry in [10], in test [17], in test [11], in [12], in test [13] and in test [14] was “inactive” throughout. Besides, the Potency entry in test [15] was “inactive”. The outcome in test [7] was inactive. Further, the Potency in test [16] was 73.7 µM (active) and inactive.
On to `O=CC(=O)c1ccccc1`, for which the Potency result in test [1], in [2], in test [3], in [4], in test [5] and in test [6] was “inactive” throughout. Besides, the Potency result in test [8], in [9], in test [10], in test [12], in [13] and in test [14] was “inactive” each time. In addition, the compound was classed as inactive in [7]. Further, the Potency in [15] was 12.6 µM (active); in [16] it was 35.6 µM (active).
